# According to ChEMBL document CHEMBL3988442, “University of Dundee, Small-Polar-MMV Screening Library” (2021):
# For part of these data: Entries with a potency or affinity are not part of this list.
# How the values were obtained:
# Set-up in all cases: scale not given: direction of the effect not stated beside the values
# [1] = target: Protein translocase subunit SecA (Escherichia coli (strain K12)) (UniProt P10408); assay: Assay to Identify E. coli SecA ATPase Inhibitors; assay type: functional; conditions: 30 µM
# [2] = target: T1, Ubiquitin-activating enzyme e1, putative (Leishmania donovani (strain BPK282A1)) (UniProt E9BSI1); assay: Leishmania donovani Ubiquitin Activating Enzyme (LdE1); assay type: functional; conditions: 30 µM
# T1 sequence (whole entry): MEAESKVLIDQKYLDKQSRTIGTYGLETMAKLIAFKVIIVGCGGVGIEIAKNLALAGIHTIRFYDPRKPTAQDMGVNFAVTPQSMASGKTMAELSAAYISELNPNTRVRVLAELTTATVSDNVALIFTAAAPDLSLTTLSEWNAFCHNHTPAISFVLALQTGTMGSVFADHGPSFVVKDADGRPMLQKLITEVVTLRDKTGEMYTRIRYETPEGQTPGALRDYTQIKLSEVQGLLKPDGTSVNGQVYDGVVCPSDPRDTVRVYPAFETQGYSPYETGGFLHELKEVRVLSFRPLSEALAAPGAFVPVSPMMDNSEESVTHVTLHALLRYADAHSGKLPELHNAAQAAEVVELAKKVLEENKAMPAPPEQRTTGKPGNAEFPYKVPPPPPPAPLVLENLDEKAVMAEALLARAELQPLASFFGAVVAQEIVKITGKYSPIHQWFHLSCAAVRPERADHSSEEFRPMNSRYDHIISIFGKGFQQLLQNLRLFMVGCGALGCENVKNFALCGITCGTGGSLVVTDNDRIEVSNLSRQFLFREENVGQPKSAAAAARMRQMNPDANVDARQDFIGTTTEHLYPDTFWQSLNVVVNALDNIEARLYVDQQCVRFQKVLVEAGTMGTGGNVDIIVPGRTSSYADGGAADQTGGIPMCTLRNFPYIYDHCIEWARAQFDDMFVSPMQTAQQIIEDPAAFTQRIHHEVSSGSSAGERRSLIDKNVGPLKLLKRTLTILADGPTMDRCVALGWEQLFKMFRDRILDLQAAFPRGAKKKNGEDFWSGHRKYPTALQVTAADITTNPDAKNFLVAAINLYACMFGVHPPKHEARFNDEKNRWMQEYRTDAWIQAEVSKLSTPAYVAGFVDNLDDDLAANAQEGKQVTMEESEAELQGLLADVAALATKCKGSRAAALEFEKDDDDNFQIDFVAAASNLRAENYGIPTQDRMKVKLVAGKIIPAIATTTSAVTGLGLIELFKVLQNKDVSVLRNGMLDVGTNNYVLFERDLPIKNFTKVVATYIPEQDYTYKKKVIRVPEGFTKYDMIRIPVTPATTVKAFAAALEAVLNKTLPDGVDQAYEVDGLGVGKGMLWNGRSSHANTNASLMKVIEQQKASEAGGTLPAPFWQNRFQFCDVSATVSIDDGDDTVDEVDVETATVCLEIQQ
# [3] = target: AMP-activated protein kinase, AMPK (Homo sapiens) (UniProt P54646+O43741+P54619+Q9UGJ0+Q9Y478+Q13131+Q9UGI9); assay: AMP-dependent Kinase enzyme assay. An in vitro enzyme assay that detects ADP turnover that is directly proportional to AMPK activity. This uses naive AMPK that is activated during the assay with MK-8722; assay type: functional; conditions: 30 µM
# [4] = target: Sialic acid-binding Ig-like lectin 9 (Homo sapiens) (UniProt Q9Y336); assay: Hs-Siglec9 ALPHAscreen SOP 20170721; conditions: 10 µM
# Trypanosoma cruzi = assay: Trypanosoma cruzi phosphomannomutase and mannose-1-phosphate guanylyltransferase assay; assay type: functional; conditions: 10 µM
# [5] = target: T2, Arginase-2, mitochondrial (Homo sapiens) (UniProt P78540); assay: in vitro enzyme assay to detect the production of urea directly proportional to the activity of Arginase II; assay type: functional; conditions: 33.3 µM; further: in the data most compounds retested in dose-response had high values
# T2 sequence (whole entry): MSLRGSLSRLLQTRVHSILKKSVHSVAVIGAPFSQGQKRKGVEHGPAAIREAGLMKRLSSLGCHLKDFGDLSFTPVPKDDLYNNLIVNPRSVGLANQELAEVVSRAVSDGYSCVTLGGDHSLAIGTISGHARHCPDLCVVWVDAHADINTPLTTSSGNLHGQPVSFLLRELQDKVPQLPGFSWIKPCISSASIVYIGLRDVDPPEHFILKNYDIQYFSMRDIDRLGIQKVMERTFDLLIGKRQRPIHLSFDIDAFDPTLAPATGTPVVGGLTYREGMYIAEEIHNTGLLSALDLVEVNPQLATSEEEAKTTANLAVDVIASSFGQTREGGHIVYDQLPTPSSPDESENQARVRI
# [6] = target: T3, Proteasome subunit beta (Trypanosoma cruzi) (UniProt O96673); assay: Trypanosoma cruzi proteasome chymotrypsin-like activity (TcProtChymo) assay.; further: in the data most compounds retested in dose-response had high values; assay type: functional; conditions: 9.37 µM
# T3 sequence (whole entry): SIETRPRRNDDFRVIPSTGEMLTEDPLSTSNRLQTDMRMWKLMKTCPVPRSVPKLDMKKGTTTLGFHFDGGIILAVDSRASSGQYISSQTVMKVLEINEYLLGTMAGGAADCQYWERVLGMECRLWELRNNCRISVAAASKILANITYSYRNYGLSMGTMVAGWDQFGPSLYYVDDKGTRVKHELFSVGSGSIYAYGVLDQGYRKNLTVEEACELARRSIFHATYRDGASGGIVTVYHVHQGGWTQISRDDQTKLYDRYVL
# Homo sapiens = organism: Homo sapiens; assay: To identify inhibition of the IFN signalling (Jak-Stat) pathway via expression of an eGFP reporter gene under the control of an IFN-stimulated response element (ISRE) containing MxA promoter.; assay type: functional; conditions: 30 µM
# [7] = target: T4, Tyrosyl-tRNA synthetase, putative (Trypanosoma cruzi (strain CL Brener)) (UniProt Q4DSP6); assay: Trypanosoma cruzi tyrosyl tRNA synthetase (TcYRS) _High Tyrosine SOP; assay type: functional; conditions: 30 µM; further: in the data most compounds retested in dose-response had high values
# T4 sequence (whole entry): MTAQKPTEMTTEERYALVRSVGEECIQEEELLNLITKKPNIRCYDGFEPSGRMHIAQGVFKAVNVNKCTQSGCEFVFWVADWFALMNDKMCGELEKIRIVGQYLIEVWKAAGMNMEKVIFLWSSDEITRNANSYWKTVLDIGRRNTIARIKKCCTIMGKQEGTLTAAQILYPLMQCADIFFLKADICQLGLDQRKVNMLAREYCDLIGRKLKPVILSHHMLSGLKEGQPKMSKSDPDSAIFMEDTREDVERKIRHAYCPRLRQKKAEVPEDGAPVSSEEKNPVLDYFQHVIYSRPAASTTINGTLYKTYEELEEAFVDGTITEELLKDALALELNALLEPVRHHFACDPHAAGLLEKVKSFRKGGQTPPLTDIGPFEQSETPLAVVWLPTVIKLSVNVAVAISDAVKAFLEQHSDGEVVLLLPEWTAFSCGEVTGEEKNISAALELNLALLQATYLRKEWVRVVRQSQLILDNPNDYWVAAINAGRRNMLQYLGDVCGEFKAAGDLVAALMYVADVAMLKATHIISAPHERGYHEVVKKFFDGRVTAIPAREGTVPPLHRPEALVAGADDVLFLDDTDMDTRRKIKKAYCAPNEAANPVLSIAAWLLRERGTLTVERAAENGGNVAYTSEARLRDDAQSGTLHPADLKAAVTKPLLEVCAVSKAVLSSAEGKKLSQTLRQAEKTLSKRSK
# [8] = target: T4, Tyrosyl-tRNA synthetase, putative (Trypanosoma cruzi (strain CL Brener)); assay: Trypanosoma cruzi tyrosyl tRNA synthetase (TcYRS) SOP; assay type: functional; conditions: 30 µM
# [9] = target: Chromo domain-containing protein 1 (Saccharomyces cerevisiae (strain ATCC 204508 / S288c) (Baker's yeast)) (UniProt P32657); assay: ScCHD-1 Enzyme Inhibition Assay; assay type: functional; conditions: 30 µM; further: in the data most compounds retested in dose-response had high values
# Chromo domain-containing protein 1 (Saccharomyces cerevisiae (strain ATCC 204508 / S288c) (Baker's yeast)), sequence (P32657 whole entry, the tested form may be a part): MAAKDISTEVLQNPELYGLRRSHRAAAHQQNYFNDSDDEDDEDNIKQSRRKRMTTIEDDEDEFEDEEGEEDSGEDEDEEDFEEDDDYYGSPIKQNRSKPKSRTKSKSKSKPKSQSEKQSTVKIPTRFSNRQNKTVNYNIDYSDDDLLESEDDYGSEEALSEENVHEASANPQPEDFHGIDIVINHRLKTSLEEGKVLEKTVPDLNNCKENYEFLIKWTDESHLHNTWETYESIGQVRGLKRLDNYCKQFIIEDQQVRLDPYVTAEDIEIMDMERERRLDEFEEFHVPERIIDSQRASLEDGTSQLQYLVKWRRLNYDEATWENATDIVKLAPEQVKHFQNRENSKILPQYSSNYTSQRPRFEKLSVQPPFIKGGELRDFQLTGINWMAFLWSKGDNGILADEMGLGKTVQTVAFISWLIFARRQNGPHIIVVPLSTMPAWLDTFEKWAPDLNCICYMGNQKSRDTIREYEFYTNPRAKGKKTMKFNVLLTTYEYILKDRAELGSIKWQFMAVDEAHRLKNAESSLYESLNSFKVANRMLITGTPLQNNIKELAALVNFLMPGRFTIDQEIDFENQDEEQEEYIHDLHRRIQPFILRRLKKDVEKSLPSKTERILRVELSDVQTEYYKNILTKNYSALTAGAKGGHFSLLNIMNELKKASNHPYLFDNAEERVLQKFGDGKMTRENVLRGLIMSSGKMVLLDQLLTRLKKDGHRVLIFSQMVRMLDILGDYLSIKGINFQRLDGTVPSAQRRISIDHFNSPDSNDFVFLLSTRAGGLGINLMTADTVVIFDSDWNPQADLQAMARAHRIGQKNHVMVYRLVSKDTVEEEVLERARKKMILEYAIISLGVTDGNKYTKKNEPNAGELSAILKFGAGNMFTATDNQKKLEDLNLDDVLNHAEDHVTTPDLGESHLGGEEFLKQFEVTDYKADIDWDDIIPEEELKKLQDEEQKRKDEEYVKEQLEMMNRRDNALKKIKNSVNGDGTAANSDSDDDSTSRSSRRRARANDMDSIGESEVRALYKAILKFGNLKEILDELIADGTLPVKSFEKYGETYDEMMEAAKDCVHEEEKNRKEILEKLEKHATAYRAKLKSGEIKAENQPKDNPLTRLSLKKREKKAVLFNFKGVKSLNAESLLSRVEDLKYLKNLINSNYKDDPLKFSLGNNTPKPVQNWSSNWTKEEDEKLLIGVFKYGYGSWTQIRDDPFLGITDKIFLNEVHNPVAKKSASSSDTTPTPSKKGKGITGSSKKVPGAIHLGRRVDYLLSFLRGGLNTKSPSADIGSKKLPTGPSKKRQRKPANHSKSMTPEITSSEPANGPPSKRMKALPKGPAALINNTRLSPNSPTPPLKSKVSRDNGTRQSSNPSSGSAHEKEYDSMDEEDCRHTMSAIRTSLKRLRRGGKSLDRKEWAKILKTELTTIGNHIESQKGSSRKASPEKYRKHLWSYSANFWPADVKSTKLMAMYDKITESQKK
# Sialic acid-binding Ig-like lectin 9 (Homo sapiens), sequence (Q9Y336 whole entry): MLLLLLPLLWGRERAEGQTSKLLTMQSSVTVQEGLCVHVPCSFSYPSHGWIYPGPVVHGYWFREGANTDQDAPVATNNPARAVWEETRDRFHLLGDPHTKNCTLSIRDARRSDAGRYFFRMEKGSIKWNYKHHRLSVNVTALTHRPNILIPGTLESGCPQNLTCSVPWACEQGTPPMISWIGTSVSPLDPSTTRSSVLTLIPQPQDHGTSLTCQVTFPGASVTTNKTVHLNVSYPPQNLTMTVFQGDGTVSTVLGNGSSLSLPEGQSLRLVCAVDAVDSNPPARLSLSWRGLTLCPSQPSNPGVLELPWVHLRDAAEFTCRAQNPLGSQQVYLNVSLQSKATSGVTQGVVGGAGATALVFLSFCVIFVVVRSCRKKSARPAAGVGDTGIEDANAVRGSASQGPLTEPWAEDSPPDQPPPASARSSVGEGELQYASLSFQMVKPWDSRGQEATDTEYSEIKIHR
# Protein translocase subunit SecA (Escherichia coli (strain K12)), sequence (P10408 whole entry): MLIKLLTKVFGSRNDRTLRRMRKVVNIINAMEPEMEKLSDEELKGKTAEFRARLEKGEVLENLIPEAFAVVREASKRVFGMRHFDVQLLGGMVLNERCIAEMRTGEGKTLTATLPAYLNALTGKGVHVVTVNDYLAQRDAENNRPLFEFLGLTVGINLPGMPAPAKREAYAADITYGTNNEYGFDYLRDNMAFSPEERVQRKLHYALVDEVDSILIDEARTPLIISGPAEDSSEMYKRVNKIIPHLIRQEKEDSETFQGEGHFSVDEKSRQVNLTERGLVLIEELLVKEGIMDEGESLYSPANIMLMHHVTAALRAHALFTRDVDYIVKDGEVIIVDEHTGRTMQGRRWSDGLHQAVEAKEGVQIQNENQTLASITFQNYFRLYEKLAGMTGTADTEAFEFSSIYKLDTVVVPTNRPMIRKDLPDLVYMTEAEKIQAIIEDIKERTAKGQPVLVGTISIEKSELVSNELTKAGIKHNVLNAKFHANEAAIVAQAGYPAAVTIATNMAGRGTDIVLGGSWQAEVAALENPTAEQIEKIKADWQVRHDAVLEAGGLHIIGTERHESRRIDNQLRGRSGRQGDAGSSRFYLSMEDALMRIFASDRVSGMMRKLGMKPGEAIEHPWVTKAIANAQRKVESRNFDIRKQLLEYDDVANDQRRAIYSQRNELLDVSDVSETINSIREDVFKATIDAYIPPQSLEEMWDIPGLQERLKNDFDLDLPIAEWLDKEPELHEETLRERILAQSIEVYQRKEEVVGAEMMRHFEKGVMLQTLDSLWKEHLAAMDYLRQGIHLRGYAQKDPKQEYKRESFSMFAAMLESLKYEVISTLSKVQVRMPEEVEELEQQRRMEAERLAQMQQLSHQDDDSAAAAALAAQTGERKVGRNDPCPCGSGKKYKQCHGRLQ
SMILES,Percent Effect [1] [%],Percent Effect [2] [%],Percent Effect [3] [%],Percent Effect [4] [%],Percent Effect (Trypanosoma cruzi) [%],Percent Effect [5] [%],Percent Effect [6] [%],Percent Effect (Homo sapiens) [%],Percent Effect [7] [%],Percent Effect [8] [%],Percent Effect [9] [%]
O=C(c1cnco1)N1C[C@@H]2CC[C@H](Oc3cccc(F)c3)[C@@H]2C1,-9.68,12.2,2.91,6.76,0.988,-4.41,10.9,9.56,3.23,11.7,-8.63
CCn1cc(NC(=O)C2CCN(Cc3noc(C(C)C)n3)CC2)cn1,-2.1,8.86,0.341,3.03,-1.74,-0.645,10.3,8.77,9.38,22.8,-19.2
O=C(NCCC(=O)N1CCCc2ccccc21)c1c(O)cc(F)cc1F,-5.79,10.4,-0.269,9.22,6.95,-1.47,11.1,22.7,-0.952,-49.4,-16.6
Cc1cnn(CC(C)NCc2ccc(OCc3ccncc3)cc2)c1 (centres undefined),-5.11,-1.27,4.3,-6.57,-6.67,-3.66,9.95,24.2,5.21,5.06,-25.8
Cc1cc(C)nc(CCNC(=O)C(c2ccc(F)cc2)N(C)C)n1 (centres undefined),6.75,11,8.61,2.2,-9.13,-31.9,3,48.8,1.04,6.17,-6.29
COc1ncccc1CN1CCn2c(Cn3cncn3)cnc2C1,-1.73,18.7,0.535,-13.2,-2.76,2.1,8.19,-1.48,0,6.41,-3.83
Cc1cccc(N2Cc3nc(=O)[nH]n3C2=O)c1,1.1,4,3.29,-0.713,-4.52,-9.33,19.6,-0.119,5.29,5.13,-4.23
CS(=O)(=O)N1CCC(Oc2ccc(C(=O)N3CCSCC3)cc2Cl)CC1,-2.47,9.72,3.27,18.5,4.37,-2.21,3.86,25.7,3.16,7.69,-2.42
Cc1cnn(CC2CN(Cc3nnc(C4CC4)o3)CCO2)c1 (centres undefined),-7.99,5.41,87.3,7.35,-4.18,-4.99,-1.26,8.17,1.98,3.66,7.2
